About 83,000 compounds went through this panel and 20% of them were active in at least one assay; those are over-represented in the sample as a whole.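 The test compound was applied at a single concentration to cells in 96-well plates for 48 hours, and percent growth was recorded.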 Unmarked numbers belong to inactive results. Activity calls are given as the source filed them. Rule for the calls: active = growth percent below 10; inactive = the rest.

The test system of this assay is HS 578T breast. Briefly: NCI-60 one-dose screen, 48 h (100 = growth as untreated, 0 = no growth, -100 = all killed). The note with it: 10 µM.
Consider `CCc1ccc(-c2ccc(-n3nc(C)c4c(N)nc(Cc5ccccc5)nc43)cc2)cc1`, for which the growth was 57.6%.
Consider `O=C(Nc1ccc(F)cc1)c1cc2ccccc2cc1O`, for which the growth is 87.9%.
In the case of `Nc1nccc(OCCO)n1`, the growth was 107%.
For the molecule `O=C(CCCCNC(=O)c1nc(-c2ccccc2)n(-c2ccccc2)n1)NO`, the growth is 60.8%.
As for `O=C(Nc1ccc2c(O)cc(S(=O)(=O)O)cc2c1)c1ccc([N+](=O)[O-])cc1`, the figure is 103%.
Take `C=CCn1c(SCC(=O)Nc2ccc(C(=O)/C=C/c3ccc(OC)cc3)cc2)nnc1-c1ccc(OC)c(OC)c1`: the growth is 86.4%.
Consider `O=C(CCl)Nc1ccc(Cc2ccc(NC(=O)CCl)cc2)cc1`, for which the growth was 35.7%.
As to `Cc1cc(SCc2ccccc2)nc(N)n1`, the growth was 111%.
As to `Cc1nn(-c2ccc(-c3ccc(OC(F)(F)F)cc3)cc2)c2nc(Cc3ccccc3)nc(N)c12`, the growth is 55.5%.
For the molecule `O=C(Nc1nc(-c2ccccc2)nc2c1sc(=S)n2-c1ccccc1)C(F)(F)F`, the growth was 96.6%.
As for `S=c1cnc2ccccc2[nH]1`, the figure is 91.5%; as for `O=C(CSc1nnc(-c2ccc(Cl)cc2)o1)Nc1ccc(C(=O)/C=C/c2ccc(Cl)cc2)cc1`, 95.9%.
For the molecule `CN(C)CCN(Cc1ccccc1)c1ccc2ccccc2n1`, the growth is 92.4%.
In the case of `CCN(CC)CCOc1cccc2c1C(=O)c1cccc(OCCN(CC)CC)c1C2=O`, the growth was 78.9%.
On to `O=C(NCCCNS(=O)(=O)c1ccc(Cl)cc1)Nc1ccc(-n2cc(-c3ccncc3)c(-c3ccc(Cl)c(O)c3)n2)cc1`, for which the growth was 40.9%.
With `C1CN(CC2CCC(CN3CCOCC3)O2)CCO1` (stereo not given) the figure was 104%.
With `N#CC1=C(N)Oc2cc(N)ccc2C1c1cccnc1` (stereo not given), the growth is 82.4%.
On to `CCOC(=O)c1cc(C(=O)c2cc(OC)cc(OC)c2)n2nc(C)ccc12`, for which the growth is 36.4%.
On to `COc1cc(C)ccc1Oc1nc(Nc2ccc(N3CCOCC3)cc2)ncc1NC(=O)Nc1cc(C(F)(F)F)cc(C(F)(F)F)c1`, for which the growth was 43.6%.
As to `COc1ccc(/C=C2\CCCC3C2=Nc2ccccc2NC3c2ccc(OC)cc2)cc1` (stereo not given), the growth was 87.6%.
With `CCN(CC)CC(=O)N(CC)c1ccc(C)c(Cl)c1` the figure was 100%; with `O=C(CC(CC(=O)c1ccccc1)c1ccccc1O)c1ccccc1`, 86.6%.
With `C=C(C)[C@@H]1CC[C@]2(COCCC#N)CC[C@]3(C)[C@H](CC[C@@H]4[C@@]5(C)Cc6c([nH]c7ccccc67)C(C)(C)[C@@H]5CC[C@]43C)[C@@H]12` the figure was 90.6%; with `Fc1ccc2[nH]cc(-c3nc(-c4ccsc4)cs3)c2c1`, 96.8%.
In the case of `COc1cc(-c2nn(-c3cccc(NC(=O)CCN4CCN(Cc5ccccc5)CC4)c3)cc2-c2ccncc2)ccc1Cl`, the growth was 2.23% (active).
With `Cc1cc(=O)n2nnc3cc(Cl)c(Cl)cc3n12` the figure was 122%; with `O=C(/C=C/C=C/c1c(C2CC2)nc2ccccc2c1-c1ccc(F)cc1)c1cccs1`, 24.4%.
As to `CC(=O)[C@H]1CC[C@]2(C)[C@@H]1CC[C@@H]1[C@@]3(C)CC(CCC#N)(CCC#N)C(=O)C(C)(C)[C@@H]3CC[C@]12C`, the growth was 90.5%.
As for `CCNCC(=O)Nc1ccc(C(=O)OCC)cc1`, the growth was 97.4%.
`S=C(NCc1ccccc1)NCc1ccccc1`: the growth is 96.1%.
As for `CN1CCN(CCC(=O)Nc2cccc(-n3cc(-c4ccncc4)c(-c4ccc(Cl)c(O)c4)n3)c2)CC1`, the figure is 43.1%; as for `O=S(=O)(O)c1cccc(Nc2ccc3ccccc3c2)c1`, 96.6%; as for `CCN(CC)CCOc1ccc2c(c1O)C(=O)c1ccccc1C2=O`, 84.6%.
With `S=C(SSC(=S)N(c1ccccc1)c1ccccc1)N(c1ccccc1)c1ccccc1` the figure was 108%; with `CN1CCN(CC(=O)Nc2cccc(-n3cc(-c4ccncc4)c(-c4ccc(Cl)c(O)c4)n3)c2)CC1`, 38.2%.
